High-throughput results from PubChem.
TRHR PAM: TRH receptor (human) allosteric enhancement; P34981; TRHR cells, fluo-8 calcium fluorescence, EC20 TRH enhancement; enhancement, % at 2 µM; 360,000 tested, 0.66% active; AID 493056; in the data active = enhancement above about 30%
Target sequence (P34981 whole entry, looked up): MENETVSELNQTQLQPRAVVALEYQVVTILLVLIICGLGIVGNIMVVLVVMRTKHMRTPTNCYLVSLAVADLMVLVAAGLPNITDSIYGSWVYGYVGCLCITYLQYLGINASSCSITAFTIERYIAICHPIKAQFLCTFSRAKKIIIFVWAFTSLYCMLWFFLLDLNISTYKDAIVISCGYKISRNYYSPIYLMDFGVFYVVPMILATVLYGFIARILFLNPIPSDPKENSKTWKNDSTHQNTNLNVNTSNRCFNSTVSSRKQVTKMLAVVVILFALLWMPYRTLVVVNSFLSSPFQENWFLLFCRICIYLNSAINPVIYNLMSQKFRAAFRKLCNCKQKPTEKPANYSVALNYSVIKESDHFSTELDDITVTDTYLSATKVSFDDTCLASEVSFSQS
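TRHR-expressing cells loaded with fluo-8 calcium dye were read kinetically (ex 480/em 530) during compound addition, then stimulated with an EC20 of TRH (10 nM final). Enhancement of the Gq-mediated intracellular calcium response was scored.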
D1 potentiator: potentiators of human D1 dopamine receptor; P21728; HEK293 TREx D1 cells, calcium flux, dopamine EC20 potentiation; potentiation, % at 10 µM; 360,000 tested, 0.036% active; AID 504651; in the data active = potentiation above about 30%
D1 antag: blocks dopamine activation of the human D1 receptor | HEK293 TREx D1 cells, calcium flux, dopamine EC80; hits give low values | AID 504652 | activity change, negative = inhibition, % at 10 µM | 360,000 tested, 3.2% active; in the data active = activity change below about -30%
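Antagonism measured as reduced calcium response to an EC80 dopamine addition following 180 s compound pre-read; cells were inducible HEK293 Trex D1 plated overnight at 30 C, read kinetically at 1 cycle/sec.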
TRHR ag: TRH receptor (human) agonism. TRHR cells, calcium flux fluo-8, FDSS agonist mode. activation, % at 2 µM. 360,000 tested, 0.18% active. AID 493084
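Fluo-8-loaded TRHR cells; 10 s baseline, compound added, kinetic Ca2+ fluorescence read 1/s, agonist mode.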
D1 agonist: activates the human D1 dopamine receptor; HEK293 T-REx D1 cells, calcium flux, agonist mode; 360,000 tested, 1% active; activation, % at 2 µM; P21728
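Tetracycline-induced HEK293 TREx D1 cells, force-coupled to calcium signalling, were dye-loaded with a no-wash calcium kit. Compound was pin-added after a 10 s baseline. Fluorescence was read kinetically at 1 cycle/s for 180 s, with calcium rises flagged as agonism.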
Hits are given with their value; 0 = inactive; - = no result given. The list is not random: actives were taken first. Their share in the collection is about 4.6%. Rule as the data show it, unless noted: active = activation above about 30%; inactive = the rest.

SMILES	TRHR PAM	D1 potentiator	D1 antag	TRHR ag	D1 agonist
COc1cccc(CNC(=O)c2ccc3c(c2)nc2n3CCC(C)C2)c1OC (stereo not given)	0	0	0	0	0
O=C(NCc1ccco1)C1CCCCN1S(=O)(=O)c1ccc(F)cc1 (stereo not given)	0	0	-38.7	0	0
CCCCN1CCCC1CNC(=O)c1cc(C#N)c2ccccc2c1OC (stereo not given)	0	0	-41.1	0	0
CCN(C(=O)COC(=O)c1ccc(OCc2c(C)noc2C)cc1)c1ccccc1	0	0	0	0	0
Nn1c(Nc2ccccc2)nc2ccccc21	0	0	0	0	0
Cc1cc(C)n(-c2nc(SCCN(C)C)c3c4c(sc3n2)CCCC4)n1	37.8	0	0	0	0
O=C(NCCN1CCN(c2cccc(Cl)c2)CC1)Nc1ccccc1	0	0	0	0	0
COC(=O)CNC(=O)Nc1cc(C(=O)NCc2ccc(C)cc2)ccc1N1CCCC1	0	0	0	0	0
CCOc1ccc(S(=O)(=O)N2CCCC(C(=O)NCc3ccncc3)C2)cc1Cl (stereo not given)	0	0	-31.4	0	0
COc1ccc(NC(=O)Cn2c(=O)n(-c3cc(C)cc(C)c3)c(=O)c3oc4ccccc4c32)cc1OC	0	0	0	0	0
CCc1nnc(NC(=O)CSc2nc3c([nH]c4ccccc43)c(=O)n2-c2ccc(Cl)cc2)s1	0	0	0	0	0
COC(=O)c1ccc(Sc2ccc(C)cc2)c(N)c1	0	0	-35.9	0	0
Cc1nn(CC(=O)Nc2cccc(C(F)(F)F)c2)c(=O)c2nn(-c3ccccc3)c(C)c12	0	0	0	0	0
CCc1nn(CC(=O)N2CCCCC2)c(=O)c2cc3sccc3n12	0	0	0	0	0
O=C(CNS(=O)(=O)c1ccccc1)OCC(=O)c1ccc(F)cc1	0	0	0	0	0
Cc1ccc(C=Nc2cccnc2N)cc1	0	0	0	0	90
COc1ccccc1-c1c(C(F)(F)F)oc2c(CN3CCCCC3C)c(O)ccc2c1=O (stereo not given)	0	0	0	0	0
CC(=O)Oc1c(/C=C(\C#N)C(N)=O)[nH]c2ccccc12	0	0	0	0	53
O=S(=O)(NCC(c1cccnc1)N1CCN(c2ccc(F)cc2)CC1)c1ccc(F)cc1 (stereo not given)	0	0	0	0	0
COc1ccc(C2CC(=O)c3cc(-c4nc(-c5cccc([N+](=O)[O-])c5)cs4)c(=O)n(-c4ccccc4N)c3C2)cc1 (stereo not given)	0	0	0	0	0
C=CCn1cc(CN2CCC(C(=O)Nc3cccc(-c4cccc(Cl)c4)c3)CC2)c(C)n1	0	0	-35	0	0
CN(C)CCCN(C(=O)C1=COCCO1)c1nc2ccc(Br)cc2s1	0	0	-41	0	68
Cc1ccccc1OCC(=O)OCC(=O)Nc1cc(S(=O)(=O)N2CCCCC2)ccc1Cl	0	0	-96.3	0	0
CN1CCc2c(sc(NC(=O)c3cc(Cl)sc3Cl)c2C(N)=O)C1	0	0	-32	0	0
O=C(NCc1ccccc1)/C(=C\c1ccc([N+](=O)[O-])cc1)NC(=O)c1ccco1	0	0	0	0	0
SMILES	TRHR PAM	D1 potentiator	D1 antag	TRHR ag	D1 agonist
N=c1oc2cc(O)ccc2cc1C(=O)Nc1nc2ccccc2s1	0	0	0	0	0
CCN1CCN(c2ccc(S(=O)(=O)N3CCCCC3)cc2NC(=O)c2ccc(C)o2)CC1	0	0	-48	0	0
Cc1noc(/C=C/c2cccnc2)c1[N+](=O)[O-]	0	0	0	0	0
CC(CCN1CCN(c2ccccc2)CC1)c1ccccc1 (stereo not given)	0	0	-54	0	0
CC(=O)Nc1ccc(N2CCN(c3ccc(F)cc3)CC2)cc1	33	0	0	0	0
CC(C)C(=O)OCCN=C1NS(=O)(=O)c2ccccc21	0	0	-36	0	0
O=C(NNC(=O)c1cccc(Br)c1)Nc1ccc(Cl)cc1	0	0	-37	0	0
Cc1c(C(=O)Nc2cc(F)cc(F)c2)cnn1-c1ccccc1	37	0	-32	0	0
COc1cc(Cn2c(=O)oc3ccc(C)cc32)ccc1OC(C)C	0	0	-33	0	0
CN1CCN(C2=Cc3ccccc3Sc3cc(F)c(F)cc32)CC1	0	0	-83	0	56
CCc1cccc(NC(=O)CN2CCCN(Cc3cccc(C)c3)S2(=O)=O)c1	0	0	0	0	0
CCCc1cc(-c2n[nH]c(=S)n2CC)cs1	0	0	0	0	0
CCOC(=O)C1CCN(C2=NC(=O)/C(=C/c3ccc(Cl)cc3)S2)CC1	0	0	0	0	0
O=C(Nc1c[nH]c2c(Cl)cccc2c1=O)N1CCN(c2ccccn2)CC1	31	0	0	0	0
O=C(c1ccccc1)c1cnc[nH]1	30	0	0	0	0
O=c1[nH]c2ccc(NCc3ccc(-c4ccc(F)cc4)o3)cc2[nH]1	0	0	0	0	33
CCN(CC)c1ccc2c(-c3ccc(S(=O)(=O)O)cc3S(=O)(=O)[O-])c3ccc(=[N+](CC)CC)cc-3oc2c1	0	0	0	0	172
Cc1cc(C)c(S(=O)(=O)NCC2CCC(C(=O)NCCc3ccccc3)CC2)c(C)c1 (stereo not given)	0	0	0	0	0
CCn1ncc([N+](=O)[O-])c1C(=O)Nc1c(C)nn(Cc2ccc(F)cc2)c1C	0	0	-40	0	0
O=C(NCc1cccs1)C1CCN(C(=O)NCc2ccccc2)CC1	0	0	-84.4	0	0
CCOC(=O)c1sc(N(Cc2ccccc2)C(=O)CCl)nc1C	0	0	0	0	0
O=C(O)CNC(=O)/C(=C/c1ccco1)NC(=O)/C=C/c1ccccc1	0	0	-36	0	270
CCCCC(CC)CNC(=O)c1ccc2c(=O)n(Cc3ccc(OC)cc3)c(=O)[nH]c2c1 (stereo not given)	0	0	0	0	0
Cc1ccc(-n2ncc3c(N4CCCCC4)ncnc32)cc1Cl	0	0	0	0	0
CCOc1ccccc1CNC(=O)C1CCN(C(=O)N2CC(CC)Oc3ccc(C)cc32)CC1 (stereo not given)	0	0	0	0	0
SMILES	TRHR PAM	D1 potentiator	D1 antag	TRHR ag	D1 agonist
O=C(COc1ccccc1F)OCc1cc(=O)n2nc(-c3cccs3)sc2n1	0	0	0	0	0
C[C@H](NC(=O)N1CCn2c1nc1ccccc12)C(=O)NC1CC1	0	0	-85.0	0	0
O=C(Nc1ccccc1)N(Cc1cccs1)c1ccc(F)cc1	0	0	0	0	0
COc1ccccc1NC(=O)c1ccc(NC(=O)COC(=O)C2CCCO2)cc1 (stereo not given)	0	0	0	0	0
Cc1ccc(NC(=O)CCc2ccc(C)o2)c(C)c1	0	0	0	0	32.2
CC(C)OC(=O)CC(=O)c1sc2nc3c(cc2c1N)CN(C)CC3	38	0	0	0	0
Cc1oc(-c2cccc(Cl)c2)nc1CN1CCCC(C(=O)NCc2ccco2)C1 (stereo not given)	0	0	-41	0	0
CCOc1ccc(C(=O)N(Cc2nc(-c3cccc(C)c3)no2)C(C)C)cc1	0	0	0	0	47.3
